The campaign covered roughly 260,000 compounds. About 890 (0.34%) were called active. A call without a number means that no potency is given here. Inconclusive results (about 1%) are left out. This excerpt belongs to a sample that is enriched for actives. A number with no mark means an inactive call. The call rests on the fitted dose curve; in most records, active means well fitted activation curve with a large enough effect; inconclusive means small, poorly fitted or top-dose-only effect; inactive means no such curve, though single readings can be large or run the other way.
The compounds below were run against Pyruvate kinase PKM (Homo sapiens) (UniProt P14618) (assay: qHTS Assay for Activators of Human Muscle isoform 2 Pyruvate Kinase). Conditions: purified PKM2, Kinase-Glo ATP luminescence; Potency: activation; series mostly up to 57.5 µM.
Pyruvate kinase PKM (Homo sapiens), sequence (P14618 whole entry, looked up, canonical isoform): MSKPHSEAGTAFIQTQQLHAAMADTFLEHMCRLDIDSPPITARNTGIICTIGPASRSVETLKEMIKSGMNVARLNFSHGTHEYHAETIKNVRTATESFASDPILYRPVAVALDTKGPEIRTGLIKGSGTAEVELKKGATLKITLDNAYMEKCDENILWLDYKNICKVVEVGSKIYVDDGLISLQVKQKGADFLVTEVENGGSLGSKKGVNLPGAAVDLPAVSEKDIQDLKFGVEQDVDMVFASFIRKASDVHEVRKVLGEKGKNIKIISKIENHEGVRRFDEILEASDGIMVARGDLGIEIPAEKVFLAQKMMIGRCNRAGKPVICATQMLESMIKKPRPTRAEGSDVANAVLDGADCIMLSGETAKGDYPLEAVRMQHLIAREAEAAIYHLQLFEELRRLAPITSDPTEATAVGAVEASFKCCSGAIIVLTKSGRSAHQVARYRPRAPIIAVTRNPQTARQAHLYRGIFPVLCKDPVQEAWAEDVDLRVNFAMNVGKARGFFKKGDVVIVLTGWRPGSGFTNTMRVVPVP
Excerpt: NIH Chemical Genomics Center [NCGC] Matthew G. Vander Heiden, M.D., Ph.D. [Harvard Medical School, 77 Avenue Louis Pasteur, Boston, MA 02115] MLPCN Grant: 1 R03 MH085679-01 NCGC Assay Overview: Human pyruvate kinase muscle 2 (hPK-M2) enzyme was supplied as a highly purified (>95% pure) preparation from Harvard Medical School and assayed for its ability to generate ATP from ADP using phosphoenolpyruvate (PEP) as a substrate. ATP generation was detected in a coupled reaction by luciferase-mediated luminescence, an ATP-dependent process. […] The enzyme was assayed at an intermediate level of activity to screen for both inhibitors and activators.
NCGC Assay Protocol Summary: Three uL of substrate mix (at r.t.) in assay buffer (50 mM Imidazole pH7.2, 50 mM KCl, 7 mM MgCl2, 0.01% Tween 20, 0.05% BSA) was dispensed into white solid bottom 1,536 well microtiter plates so that the final concentrations of substrates in the assay were 0.1 mM ADP and 0.5 mM PEP. 23 nL of compound were delivered by a pin tool and 1 uL of enzyme mix in assay buffer (4 degree Celsius) was added. Plates were incubated at room temperature for 1 hour. Two uL of detection mix (Kinase-Glo, Promega; at 4 degree Celsius protected from light) was added and luminescence read by a ViewLux (Perkin Elmer) at 5 second exposure/plate. Data were normalized to the uninhibited and AC100 inhibition (no enzyme). To monitor activation, the first column contained a titration of the activator, NCGC00031955-01 (16-point 1:2 dilutions in duplicate starting at 57 uM) and the first 16 rows of column 4 contained 57 uM of NCGC00031955-01.
With `Cc1nc2ccccc2c(=O)n1-c1ccc(Cl)cc1Cl` the activation was -0.0497% [at 11.5 µM, 0% is enzyme alone, no compound]. `O=c1c2ccccc2nc(-c2ccco2)n1-c1ccc(Br)cn1` was tested, and the activation was “inactive”. In the case of `O=c1c2ccccc2nc(/C=C/c2ccco2)n1-c1ccccc1O`, the Potency is reported as 3.98 µM (active). `CCCCn1c(=O)c(C(=O)Nc2ccccc2Cl)c(O)c2ccccc21` was tested, and the activation was “inactive”. `CN(C)C(=O)Oc1ccc(NC(=O)N2CCOCC2)cc1` was tested, and the activation was “inactive”.
Further: nearly all actives have a fitted effect of over 55% in size.
Potency means the concentration at half of the fitted maximal effect.
